Here are results for eight molecules from PubChem BioAssay (NCI).

Molecules are shown by their SMILES. Compounds without any hit were thinned out: in the full panel of roughly 83,000, 20% have a hit.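 In brief: 96-well plates, 48 h treatment, single concentration, percent growth endpoint.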 Unmarked numbers belong to inactive results. The source made the active and inactive calls. How the source made its calls: active means growth percent below 10; inactive means the rest.

Some test systems named below: DU-145 prostate; K-562 leukemia; MALME-3M melanoma; MDA-MB-231 breast; RXF 393 renal; SF-268 CNS; SF-295 CNS; SF-539 CNS; UACC-257 melanoma; M14 melanoma; HCT-15 colon; HT29 colon; SNB-75 CNS; SNB-19 CNS; PC-3 prostate; SK-MEL-5 melanoma; UACC-62 melanoma; SK-MEL-28 melanoma; U251 CNS; LOX IMVI melanoma.
Test in all cases: NCI-60 one-dose screen, 48 h (100 = growth as untreated, 0 = no growth, -100 = all killed)
Common to all, as to conditions: 10 µM unless noted

For `COc1nc2c(cc1S(=O)(=O)c1ccccc1)CCc1c-2cnn1-c1ccccc1`, the growth in the assay on DU-145 prostate is 95.4%; with K-562 leukemia it was 54.1%; with MALME-3M melanoma, 69.2%; in the assay with MDA-MB-231 breast, 89.2%; in the assay on RXF 393 renal, 94.4%; in the assay with SF-268 CNS, 86.8%. Moreover, the growth was 84.9% with SF-295 CNS; 79% in the assay on SF-539 CNS; 78.2% in the assay with UACC-257 melanoma; 80.7% in the assay on M14 melanoma; 59.8% in the assay on HCT-15 colon; 54.7% in the assay on HT29 colon. The growth was 65.8% with SNB-75 CNS; 89.3% with SNB-19 CNS; 50.3% with PC-3 prostate; 86.6% in the assay with SK-MEL-5 melanoma; 69.4% in the assay on UACC-62 melanoma; 82.9% in the assay on SK-MEL-28 melanoma.

Turning to `O=[N+]([O-])c1cc2c(cc1Br)-c1ccccc1C2`, the growth in the assay with DU-145 prostate was 113%; with K-562 leukemia, 95.6%; in the assay with MALME-3M melanoma, 110%; in the assay with MDA-MB-231 breast, 90.8%; in the assay with RXF 393 renal, 99.5%; in the assay on SF-268 CNS it was 98.1%. Also, the growth is 93.4% in the assay with SF-295 CNS; 101% in the assay on SF-539 CNS; 98.8% with UACC-257 melanoma; 78.7% in the assay on M14 melanoma; 45.3% in the assay on HCT-15 colon; 95.9% in the assay on HT29 colon. The growth with SNB-75 CNS is 86.5%; in the assay on U251 CNS, 98.5%; in the assay on PC-3 prostate, 91.8%; in the assay on UACC-62 melanoma, 82%; in the assay with SK-MEL-28 melanoma, 98.4%.

Consider `O=C(Nc1ccc(Cl)c(Cl)c1)OCn1ncc2ccc([N+](=O)[O-])cc21`, for which the growth in the assay on DU-145 prostate is 108%; in the assay with K-562 leukemia, 88%; in the assay on MALME-3M melanoma, 78.5%; with MDA-MB-231 breast, 75.7%; with RXF 393 renal, 83.2%; in the assay on SF-268 CNS, 82.3%. Also, the growth in the assay with SF-295 CNS was 88.4%; in the assay on SF-539 CNS it was 78.1%; in the assay with UACC-257 melanoma, 90.2%; in the assay with M14 melanoma it was 94.7%; in the assay with HCT-15 colon, 84.9%; in the assay on HT29 colon, 103%. In addition, the growth with SNB-75 CNS is 67.8%; in the assay with SNB-19 CNS it was 92.9%; in the assay with PC-3 prostate, 70.9%; in the assay with SK-MEL-5 melanoma, 95.7%; with UACC-62 melanoma, 73.6%; with LOX IMVI melanoma, 78.8%. In addition, the growth in the assay with SK-MEL-28 melanoma was 108%.

On to `COc1nc2c(cc1S(=O)(=O)c1ccccc1)CCc1c-2cnn1-c1cccc(Cl)c1`, for which the growth with DU-145 prostate was 97%; in the assay on K-562 leukemia it was 61.4%; in the assay with MALME-3M melanoma, 78.7%; in the assay with MDA-MB-231 breast, 89.7%; in the assay on RXF 393 renal, 76.7%; in the assay on SF-268 CNS, 87.2%. Also, the growth was 80.2% in the assay on SF-295 CNS; 81.7% in the assay on SF-539 CNS; 78.7% with UACC-257 melanoma; 83.4% in the assay on M14 melanoma; 71% with HCT-15 colon; 54.9% in the assay on HT29 colon. For the same molecule, the growth in the assay with SNB-75 CNS is 85.5%; in the assay on SNB-19 CNS, 98.2%; in the assay on PC-3 prostate, 64.4%; in the assay on SK-MEL-5 melanoma it was 88%; in the assay with UACC-62 melanoma, 71.2%; with LOX IMVI melanoma, 93.9%. The growth in the assay with SK-MEL-28 melanoma was 86.4%.

As for `Cc1nc2cc(Nc3nc(Nc4ccc(F)cc4)nc(N4CCN(C)CC4)n3)ccc2n1Cc1ccccc1`, the growth in the assay on DU-145 prostate was 16.7%; with K-562 leukemia, 0.387% (active); in the assay with MALME-3M melanoma, -83.4% (active); in the assay on MDA-MB-231 breast, -73.3% (active); in the assay on RXF 393 renal, -82.7% (active); with SF-268 CNS it was 14.6%. The growth was -62.5% (active) in the assay with SF-295 CNS; -95.9% (active) with SF-539 CNS; -83.7% (active) in the assay with UACC-257 melanoma; -73% (active) in the assay on M14 melanoma; -34.3% (active) in the assay with HCT-15 colon; -51.9% (active) with HT29 colon. For the same molecule, the growth with SNB-75 CNS was -20.4% (active); with SNB-19 CNS, 44.2%; in the assay with PC-3 prostate, 19.7%; with SK-MEL-5 melanoma, 80.9%; in the assay with UACC-62 melanoma, -65.4% (active); in the assay with LOX IMVI melanoma it was -73.6% (active). The growth with SK-MEL-28 melanoma was -67.4% (active).

With `Cc1nn(-c2ccccc2)c2nc3nc4c(c(N)c3c(-c3ccc(Cl)cc3)c12)CCCC4`, the growth with DU-145 prostate was 109%; in the assay with K-562 leukemia, 53.4%; with MALME-3M melanoma it was 108%; in the assay with MDA-MB-231 breast, 91.5%; in the assay with RXF 393 renal it was 90.9%; in the assay on SF-268 CNS it was 105%. Besides, the growth is 96% in the assay with SF-295 CNS; 96.9% in the assay on SF-539 CNS; 91.9% in the assay on UACC-257 melanoma; 106% in the assay on M14 melanoma; 93.3% with HCT-15 colon; 91.5% in the assay with HT29 colon. Further, the growth in the assay with SNB-75 CNS was 101%; in the assay with SNB-19 CNS, 108%; in the assay with PC-3 prostate it was 94.7%; in the assay on SK-MEL-5 melanoma it was 101%; in the assay with UACC-62 melanoma, 108%; in the assay on LOX IMVI melanoma, 94.4%. The growth with SK-MEL-28 melanoma is 97.2%.

`COC(=O)C1C2CC3c4[nH]c5cc(OC)ccc5c4CCN3CC2CC(OC2CCCCO2)C1OC` (stereo unspecified): the growth in the assay on DU-145 prostate is 111%; in the assay on K-562 leukemia, 95.2%; with MALME-3M melanoma, 104%; in the assay with MDA-MB-231 breast, 96.8%; with RXF 393 renal it was 104%; in the assay with SF-268 CNS, 101%. Besides, the growth in the assay with SF-295 CNS is 102%; in the assay on SF-539 CNS, 97.6%; in the assay on UACC-257 melanoma it was 98.6%; in the assay with M14 melanoma it was 103%; in the assay with HCT-15 colon, 99.8%; with HT29 colon it was 94.4%. The growth is 84.4% with SNB-75 CNS; 87.1% in the assay on PC-3 prostate; 99.3% in the assay on UACC-62 melanoma; 95.4% with LOX IMVI melanoma; 101% with SK-MEL-28 melanoma.

Take `CCOC(=O)c1[nH]c2cc(Cl)ccc2c1[C@@H](C(=O)NC(C)(C)C)N(CC)C(=O)CCCCC#Cc1cccc2c1CN(C1CCC(=O)NC1=O)C2=O` (stereo partly specified): the growth was 32.8% in the assay with DU-145 prostate; 17.5% in the assay on K-562 leukemia; -12.6% (active) in the assay with MALME-3M melanoma; -50.1% (active) with MDA-MB-231 breast; -1.34% (active) in the assay with RXF 393 renal; 25% with SF-268 CNS. The growth with SF-295 CNS was -5.32% (active); in the assay on SF-539 CNS, 29.6%; in the assay with UACC-257 melanoma, 28.4%; in the assay on M14 melanoma, 16.9%; in the assay with HCT-15 colon it was -2.23% (active); with HT29 colon, 8.65% (active). The growth was 0.961% (active) in the assay on SNB-75 CNS; 28.2% in the assay on SNB-19 CNS; 11.7% with PC-3 prostate; -53.4% (active) in the assay on SK-MEL-5 melanoma; 27.2% with UACC-62 melanoma; 29.6% with SK-MEL-28 melanoma.
